Measured values taken from PubChem BioAssay.
Activity calls are given as the source filed them. Unless noted, the rule behind the calls is not given here.

Columns and labels:
[1] = test system: XIP peptide (Xip251-270) binding; assay: small-molecule binders of XIP peptide, primary screen, biochemical, small-molecule microarray, fluorescence 635/667 nm, 0.1 µg/mL protein (AID 1182); conditions: fluorescent protein binding, 635 nm, higher = more signal, called active from +8 up or from −8 down
[2] = test system: XIP peptide (Xip251-270); assay: small-molecule binders of XIP peptide, primary screen, biochemical, small-molecule microarray, fluorescence 635/667 nm, 0.5 µg/mL protein (AID 1183); conditions: small-molecule microarray binding, fluorescence 635 nm; higher = more signal
[3] = Plasmodium falciparum growth inhibition, primary screen, strain 3D7, DAPI fluorescence, 100 nL (AID 1184);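 note: parasites grown inside human red blood cells in medium with human serum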; conditions: P. falciparum 3D7 growth, 3 d, higher = more signal
[4] = target: Homeobox protein Hox-A13 (Mus musculus) (UniProt Q62424); assay: inhibitors of HoxA13-DNA binding, primary screen, biochemical, fluorescence polarization, labeled oligonucleotide (AID 1185); conditions: 15 min, higher = more signal, called active from +8 up or from −8 down
Sequence of Homeobox protein Hox-A13 (Mus musculus) (Q62424 whole entry, looked up): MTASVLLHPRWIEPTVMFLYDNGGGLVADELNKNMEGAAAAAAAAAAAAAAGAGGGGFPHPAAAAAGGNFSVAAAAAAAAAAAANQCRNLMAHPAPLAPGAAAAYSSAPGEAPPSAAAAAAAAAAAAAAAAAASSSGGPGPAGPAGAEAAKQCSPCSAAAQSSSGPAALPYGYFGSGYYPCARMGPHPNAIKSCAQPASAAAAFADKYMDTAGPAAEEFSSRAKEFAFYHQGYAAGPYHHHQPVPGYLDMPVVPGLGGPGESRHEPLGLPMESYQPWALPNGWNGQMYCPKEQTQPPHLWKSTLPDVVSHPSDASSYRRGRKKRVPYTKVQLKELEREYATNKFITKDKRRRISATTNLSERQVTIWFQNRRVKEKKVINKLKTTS

[5] = inhibitors of hydroxyurea-induced Chk1 phosphorylation, primary screen, imaging, HeLa, phospho-Chk1 antibody, percent positive cells (AID 1186); conditions: hydroxyurea-induced phospho-Chk1 immunofluorescence imaging, higher = more signal
[6] = inhibitors of hydroxyurea-induced Chk1 phosphorylation, primary screen, imaging, HeLa, phospho-Chk1 nuclear intensity (AID 1187); conditions: hydroxyurea-induced phospho-Chk1 immunofluorescence imaging, higher = more signal

Row | Structure (SMILES) | composite z-score [1] | composite z-score [2] | z-score [3] | z-score [4] | z-score [5] | z-score [6]
1 | C=CCOC(=O)[C@@H]1[C@H]2C(=O)O[C@H](c3ccccc3)[C@H](c3ccccc3)N2[C@H](c2ccc(OCCOC(=O)[C@H]3C[C@H]4C(=O)N[C@@H](CC(C)C)C(=O)N4[C@H]3c3cccc(OCCO)c3)cc2)[C@@]12C(=O)Nc1ccc(I)cc12 | 0.559 (inactive) | 0.824 | -1.68 | 2.41 (inactive) | 0.537 (inactive) | 0.273 (inactive)
2 | COC(=O)[C@@]1(Cc2ccc(F)cc2)[C@H]2c3cc(C(=O)N4CCCC4)n(CCc4ccc(OC)c(Br)c4)c3C[C@H]2CN1C(=O)c1ccccc1 | -0.0505 (inactive) | 0.557 | -1.58 | -2.27 (inactive) | -1.03 (inactive) | -0.872 (inactive)
3 | O=C1O[C@@H](c2ccccc2)[C@@H](c2ccccc2)N2[C@@H](c3ccc(O)cc3)[C@]3(C(=O)Nc4ccc(C#CCCO)cc43)[C@@H](C(=O)O)[C@H]12 | 0.665 (inactive) | 0.785 | -0.63 | -4.56 (inactive) | 0.0686 (inactive) | 0.632 (inactive)
4 | COC(=O)[C@@]1(Cc2ccccc2)[C@H]2c3cc(C(=O)N(C)C)n(Cc4ccccc4)c3C[C@H]2CN1C(=O)c1ccccc1 | 0.394 (inactive) | 0.225 | -1.43 | -5.49 (inactive) | 1.54 (inactive) | 0.928 (inactive)
5 | CN(C)CCCCCCNC(=O)[C@@H]1C[C@@H]2C(=O)N[C@@H](Cc3ccccc3)C(=O)N2[C@@H]1c1cccc(OCCO)c1 | 2.15 (inactive) | 0.809 | 0.526 | -4.13 (inactive) | 0.0258 (inactive) | -0.024 (inactive)
6 | C/C=C/[C@H](CCn1cc([C@H](O)c2ccccc2)nn1)[Si](C)(C)c1ccc(OC)cc1 | -0.0661 (inactive) | 0.634 | 1.03 | -5.59 (inactive) | -0.131 (inactive) | -0.28 (inactive)
7 | C=C(C)[C@@H]1CC=C(C(O)C2C=CC3C(=O)N(Cc4ccccc4)C(=O)C3N2n2cnnc2)CC1 (stereo not given in full) | -0.137 (inactive) | 0.3 | -1.03 | -1.35 (inactive) | -0.0789 (inactive) | 0.265 (inactive)
8 | COCCOC(=O)N1C(=O)[C@@]2(c3ccccc31)[C@H](c1ccc(O)cc1)N1[C@H](c3ccccc3)[C@H](c3ccccc3)OC(=O)[C@H]1[C@@H]2C(N)=O | -0.728 (inactive) | -0.0106 | 0.346 | -5.26 (inactive) | -0.0882 (inactive) | -0.282 (inactive)
9 | CN1C(=O)C2C=CC(C(O)C(c3ccccc3)c3ccccc3)N(Nc3ccccc3)C2C1=O (stereo not given) | 0.0848 (inactive) | 0.68 | 0.608 | -4.01 (inactive) | 0.535 (inactive) | -0.0171 (inactive)
10 | COc1ccc([Si](C)(C)[C@@H]2[C@@H](CCO)O[C@]3(C(=O)N(Cc4cccc(N5CCCCC5=O)c4)c4ccccc43)[C@H]2C)cc1 | 0.278 (inactive) | 0.648 | -2.82 | -5.08 (inactive) | -0.405 (inactive) | -0.474 (inactive)
11 | COc1ccc([Si](C)(C)[C@H]2[C@H](CC(=O)N3CCC[C@H]3CO)O[C@@]3(C(=O)N(c4ccccc4)c4ccccc43)[C@@H]2C)cc1 | 0.511 (inactive) | 0.531 | -0.887 | -3.87 (inactive) | -1.18 (inactive) | -0.219 (inactive)
12 | C=CC[C@@]1(C(=O)NCCN2CCOCC2)N=C(c2ccc(OCCCO)cc2)O[C@@H]1c1ccccc1CN=[N+]=[N-] | 1.21 (inactive) | 0.818 | -2.13 | -1.05 (inactive) | -0.336 (inactive) | -0.254 (inactive)
13 | COc1cc(CO)cc(I)c1O[C@H]1C=C(C(=O)NCCO)C[C@@H](N(CCc2cccc(F)c2)C(=O)CCC2CCCC2)[C@@H]1O | 0.131 (inactive) | 0.65 | -2.18 | -6.89 (inactive) | 0.624 (inactive) | 0.824 (inactive)
14 | C=CCN1C(=O)[C@@]2(O[C@@H](CCO)[C@H]([Si](C)(C)c3ccc(OC)cc3)[C@H]2C)c2cc(N3C(=O)COc4ccccc43)ccc21 | 1.28 (inactive) | 0.623 | -2.68 | -4.65 (inactive) | -1.39 (inactive) | -0.883 (inactive)
15 | NC(=O)[C@]1(Cc2ccccc2)N=C(c2ccc(OCCCO)cc2)O[C@@H]1c1ccccc1 | -0.0696 (inactive) | 0.0178 | -2.04 | -5.25 (inactive) | -0.0614 (inactive) | -0.209 (inactive)
16 | CCN(CC)c1ccc(N2CC=CC34O[C@@H]5C=CCCOC(=O)C5[C@H]3C(=O)N(CCCO)[C@@H]4C2=O)cc1 (stereo not given in full) | -0.658 (inactive) | -0.588 | -1.49 | -3.95 (inactive) | -0.28 (inactive) | -0.816 (inactive)
17 | Cc1ccc(S(=O)(=O)N2CC(C(=O)O)=CCC2c2ccccc2)cc1 (stereo not given) | 0.624 (inactive) | 0.268 | -0.863 | -2.63 (inactive) | -0.557 (inactive) | -0.655 (inactive)
18 | CC(=O)n1cc(C(O)C2C=CC3C(=O)N(c4ccccc4)C(=O)C3N2Nc2ccc(C#N)cc2)c2ccccc21 (stereo not given) | 1.16 (inactive) | 0.786 | 0.429 | -3.54 (inactive) | -0.199 (inactive) | -0.217 (inactive)
19 | O=C1O[C@H](c2ccccc2)[C@H](c2ccccc2)N2[C@H]1[C@@H](C(=O)N1CCCCCCC1)[C@]1(C(=O)Nc3ccc(C#CC4=CCCCC4)cc31)[C@H]2c1ccc(O)cc1 | 8.07 (active) | 1 | -1.96 | 3.02 (inactive) | -0.323 (inactive) | -0.649 (inactive)
20 | COCCCNC(=O)[C@]1(Cc2ccccc2N=[N+]=[N-])N=C(c2ccc(OCCCO)cc2)O[C@@H]1c1ccccc1CN=[N+]=[N-] | 0.0423 (inactive) | 0.758 | -2.21 | -0.242 (inactive) | -0.659 (inactive) | -0.443 (inactive)
21 | CN(C)CCCN1C(=O)[C@@]2(c3ccc([N+](=O)[O-])cc3)CC(=O)N(C3CCCCC3)[C@@H]2c2ccc(CO)cc21 | -0.157 (inactive) | -0.0092 | 0.615 | -0.595 (inactive) | -0.659 (inactive) | -0.648 (inactive)
22 | [N-]=[N+]=NCc1ccccc1C[C@]1(C(N)=O)N=C(c2ccc(OCCCO)cc2)O[C@H]1c1ccccc1N=[N+]=[N-] | 2.56 (inactive) | 0.664 | -2.06 | -4.7 (inactive) | -0.118 (inactive) | -0.0296 (inactive)
23 | CCCCN1CC=CC23O[C@@H]4C=CCCOC(=O)C4[C@H]2C(=O)N(CCCO)[C@@H]3C1=O (stereo not given in full) | -0.687 (inactive) | -0.624 | -1.74 | -3.72 (inactive) | -0.0781 (inactive) | -0.559 (inactive)
24 | C=C(CCCC)C(=O)CC[C@H](OC(=O)c1ccccc1-c1ccccc1C(=O)O)c1ccc(CO)o1 | 0.556 (inactive) | 0.582 | -0.714 | -6.05 (inactive) | -0.131 (inactive) | -0.23 (inactive)
25 | C=C(COC)C(=O)CC[C@H](OC(=O)c1cccnc1)c1ccccc1OCCO | -0.0123 (inactive) | 0.444 | -3.02 | -4.46 (inactive) | 0.735 (inactive) | 0.565 (inactive)
